# Among all 200,000 compounds or so, about 65 (0.03%) were called active.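 The calls were made as follows: active = activation of at least 50% relative to the plate's high and low controls in the primary single-dose screen; inactive = activation below 50%.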 Many of the other results were omitted from the sample, so actives are more common in it than they were.
# Experiment: compounds producing H2O2 with reducing agent – biochemical, NIH compound library profiling, artefact control for MLSCN library redox annotation, primary screen (AID 878);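 also: compound incubated with DTT at 0.8 mM final as the reducing agent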
# Settings: DTT-dependent redox cycling H2O2, phenol red/HRP absorbance; at 10 µM; hits give high values; 100% = 100 µM peroxide control, 0% = buffer
row,SMILES,activation
1,COC(=O)c1c(NC(=O)CN2CCN(S(=O)(=O)c3ccccc3[N+](=O)[O-])CC2)sc2c1CCC(C)C2 (centres undefined),0.62% (inactive)
2,Cc1ccc(-c2cc(=O)c3ccc(Cl)cc3[nH]2)cc1,-1.26% (inactive)
3,CCOC(=O)C1CCN(S(=O)(=O)c2cc(F)ccc2OC)CC1,-0.4% (inactive)
4,O=C(NNC(=O)C1CCN(c2ncccn2)CC1)c1ccccc1,3.9% (inactive)
5,O=C(CSc1nc2ccccc2[nH]1)Nc1nc(-c2ccccc2)c(-c2ccccc2)o1,0.41% (inactive)
6,Cc1cc(C)c(C#N)c(SCC(=O)Nc2ccccc2)n1,0.39% (inactive)
7,COCCn1c(C)cc(C(=O)COC(=O)/C=C/c2cccc(OC)c2)c1C,0.06% (inactive)
8,CCN(CC)C(=O)c1sc2nc(-c3ccccc3)ccc2c1N,0.13% (inactive)
9,Cc1ccc(C(=O)NC(C)c2ccccc2)cc1Br (centres undefined),-0.27% (inactive)
10,CCOC(=O)C1(O)CC(C)=NN1C(=O)c1cccc(Br)c1 (centres undefined),-0.77% (inactive)
11,CCC1CCCCN1C(=O)CSc1nc(C)cc(C)n1 (centres undefined),-1.65% (inactive)
12,CCOc1cc(NC(=S)NCCCOC)c(OCC)cc1NC(=O)c1ccco1,-0.65% (inactive)
13,O=C(COC(=O)c1ccc(F)cc1)Nc1nc2ccc([N+](=O)[O-])cc2s1,-0.91% (inactive)
14,C=CCn1c2ccccc2c2nnc(SCc3[nH]c(=O)[nH]c3C(=O)CCCCC(=O)OCC)nc21,0.68% (inactive)
15,COc1ccc(OC)c(NC(=O)CN(Cc2ccc(Cl)cc2)S(C)(=O)=O)c1,-0.61% (inactive)
16,COC(=O)C1=C(C(=O)OC)C(c2cc([N+](=O)[O-])ccc2O)c2sc(=O)[nH]c2S1 (centres undefined),0.35% (inactive)
17,CCOC(=O)Cc1ncccc1C(=O)Nc1ccc(OC)cc1,-0.93% (inactive)
18,COc1ccc(NC(=O)c2cc3nc(-c4ccccc4)cc(C)n3n2)cc1OC,-0.08% (inactive)
19,O=C(C1=C[C@H](C2CC2)C[C@H](OCc2ccc(CO)cc2)O1)N1CCN(Cc2ccccc2)CC1,0.58% (inactive)
20,CCOC(=O)c1c(C)[nH]c2c1-c1ccccc1C(=O)C2=O,89.8% (active)

row,SMILES,activation
1,COCCNC(=O)c1ccc(N2CCC3(CC2)OCCO3)c([N+](=O)[O-])c1,0.43% (inactive)
2,O=C(NCCCn1ccnc1)C(=O)c1cn(CC(=O)N2CCCCCC2)c2ccccc12,-0.37% (inactive)
3,Cc1ccc(-n2c(C)cc(/C=N\NC(=O)CC(=O)NC(C)C)c2C)cc1,0.08% (inactive)
4,CCC(=O)/C(=C(/O)c1ccccc1)c1nc2ccccc2[nH]1,-0.31% (inactive)
5,COc1ccccc1C(=O)Nc1ccc(OCc2nnc3c4ccccc4c(C)nn23)cc1,-0.13% (inactive)
6,Cc1c(NC(=S)NCc2ccc(F)cc2)cccc1[N+](=O)[O-],0.02% (inactive)
7,Cc1ccc(S(=O)(=O)C2C(=O)NC3(C)CC2c2ccccc2O3)cc1 (centres undefined),0.78% (inactive)
8,CSc1ccc(/C=N\NC(=O)CC(=O)NC(C)C)cc1,-0.35% (inactive)
9,CC(C)(C)C(=O)N(Cc1ccccc1)c1ccccn1,-0.82% (inactive)
10,COC(=O)c1ccccc1NC(=O)C1CC(=O)N(c2ccc(OC)cc2)C1 (centres undefined),-0.76% (inactive)
11,CC(=O)C1(C)N(O)C(C)(C)C(c2cccs2)=[N+]1[O-] (centres undefined),0.23% (inactive)
12,Cc1ccc(S(=O)(=O)/N=C(/Nc2ccc3[nH]c(=O)[nH]c3c2)c2ccccc2)cc1,-0.98% (inactive)
13,CN(C)c1ccc(-n2cccc2/C=N/n2cnnc2)cc1,-0.65% (inactive)
14,O=C(/C=C/c1cccc([N+](=O)[O-])c1)NCCSCc1ccco1,-0.1% (inactive)
15,COc1ccc(/C=C/C(=O)c2ccc(NS(=O)(=O)c3ccc(C)cc3)cc2)cc1O,0.57% (inactive)
16,O=C(Cc1ccccc1)NNC(=O)C1CCN(c2ncccn2)CC1,-0.49% (inactive)
17,Cc1nc(NC(=O)C2CCCCC2)sc1C,1.88% (inactive)
18,CN(/C(=N/S(=O)(=O)c1cccs1)c1ccccc1)c1ccc(O)cc1,-0.71% (inactive)
19,O=C(NC1CCCCCC1)c1cccnc1Sc1ccc(Cl)cc1,-0.04% (inactive)
20,CN(C)CCCO/N=C(\c1ccccc1)c1ccncc1,0.18% (inactive)

row,SMILES,activation
1,CCCCC(O)(CCCC)C(=O)NN(C(=O)CCl)c1ccccc1,0.06% (inactive)
2,Cc1ccc(NC(=O)c2oc(=O)c3ccccc3c2-c2ccccc2)c(C)c1,-0.2% (inactive)
3,Cc1cc(NC(=O)CSCc2ccccc2C)no1,-0.39% (inactive)
4,CCOC(=O)C1(Cc2ccccc2C(F)(F)F)CCN(C(=O)c2cc(C)n(C)n2)CC1,-0.12% (inactive)
5,COC(=O)NNC1=CC(=O)CC(C)(C)C1,0.51% (inactive)
6,CCc1c(O)cc2n(c1=O)-c1ccccc1C2(C)C,0.55% (inactive)
7,COn1c(-c2ccc(Cl)cc2Cl)nc2ncccc21,0.53% (inactive)
8,CCC1=NN(C(=O)Cc2ccc([N+](=O)[O-])cc2)C(O)(c2ccc(Br)cc2)C1 (centres undefined),0.2% (inactive)
9,Cc1ccc(C(C)(C)C)c(OCCCCN2CCCC2)c1,0.04% (inactive)
10,O=C(/C=C/Sc1ncn[nH]1)c1ccc(Cl)cc1,1.23% (inactive)
11,COc1cc(CN2CCN(Cc3ccc(C)cc3)CC2)c([N+](=O)[O-])cc1OC,-0.34% (inactive)
12,COc1ccc(N2CCN(C(=O)COc3ccc4c(C)cc(=O)oc4c3)CC2)cc1,-0.38% (inactive)
13,Cc1cc(C)cc(N(CC(=O)N2CC=C(c3ccccc3)CC2)S(=O)(=O)c2c(C)noc2C)c1,-1.64% (inactive)
14,C=CCn1c(COc2ccc(F)cc2)nnc1SCC(=O)Nc1cccc(S(N)(=O)=O)c1,-0.73% (inactive)
15,COc1ccc(CC(=O)N2N=C(C)CC2(O)C(F)(F)F)cc1 (centres undefined),-0.18% (inactive)
16,CCCC1(C(=O)OCC)NC(c2ccc(N(C)C)cc2)C2C(=O)N(c3ccc4c(c3)OCCO4)C(=O)C21 (centres undefined),0.78% (inactive)
17,CCOC(=O)Nc1ccc(S(=O)(=O)N(C)C(C)C)cc1,0.17% (inactive)
18,CCOCCCNC(=O)C(=O)NCCCOCC,-0.48% (inactive)
19,CCCCN1C(=O)/C(=C/C=C2/C=Cc3ccccc3N2CC)SC1=S,1.26% (inactive)
